From PubChem BioAssay (NCATS) come the findings set out here.

Inconclusive results are not listed. Entries that show only a call come without a potency. The source made the active and inactive calls. The call rests on the fitted dose curve; in most records, active means well fitted cell-killing curve with a large enough effect; inconclusive means small, poorly fitted or top-dose-only effect; inactive means no such curve, though single readings can be large or run the other way.
Potency means the concentration at half of the fitted maximal effect.

This assay in a line: qHTS of pediatric cancer cell lines to identify multiple opportunities for drug repurposing: Primary screen for Saos-2 cells (AID 1347097). Further: nearly all actives have a fitted effect of over 40% in size. As to conditions: Saos-2 viability, CellTiter-Glo ATP luminescence, 48 h; series mostly up to 46 µM. The text has this:
Drug repurposing or repositioning has been offered as a strategy for drug development in oncology programs. This approach has special potential for childhood cancers and other rare or orphan diseases, where the expected return on new drug development has been a disincentive to pharmaceuticals. […] In this project we exploit the poly-pharmacology of drugs to discover new indications via phenotypic screening of a panel of 19 well-characterized cell lines derived from solid tumors seen in children and adolescents. The goal is to identify approved drugs with previously unrecognized anticancer properties that has the potential to reveal new mechanisms and biological processes involved in carcinogenesis or drug resistance. We employed a titration-based paradigm (quantitative high-throughput screening or qHTS), where all compounds were tested at multiple concentrations for their effect on cell viability. Concentration-response curves (CRCs) were derived directly from the primary screen, and both potency and efficacy values were used to identify compounds with robust bioactivity profiles. We screened the NIH Chemical Genomics Center (NCGC) Pharmaceutical Collection (NPC) and Mechanism Interrogation Plate (MIPE) small molecule collections of approved and investigational compounds against these cell lines; and measured metabolically active cells after 48 hours of compound treatment as a proxy for cell viability. […] Assay Submitter: Nathalia J. Martinez, National Center for Advancing Translational Sciences, National Institutes of Health, Rockville, MD, USA; email: natalia.martinez@nih.gov Shen, M et al. Quantitative high-throughput phenotypic screening of pediatric cancer cell lines identifies multiple opportunities for drug repurposing. Oncotarget 2017 Dec 19;9(4):4758-4772. PMID 29435139.
The cells were obtained from University of North Carolina (UNC), Pediatric Preclinical Testing Program (PPT), and Coriell Institute (CI). qHTS cell viability assay: Cells were assayed in growth media at a density of 500-1,000 cells/well. Five microliters of cells were dispensed into 1,536-well, white, solid-bottom, TC-treated plates (Greiner Bio One) using a multidrop dispenser and incubated at 37 degrees C, 5% CO2, under a humidified atmosphere for 5 hours. Twenty-three nanoliters of compounds and controls (neutral control DMSO or positive control bortezomib at final concentration of 2.3 µM) were subsequently transferred by Kalypsys pintool. For primary screens, the MIPE collection was tested at 11-point dilutions (final concentrations range from 0.78 nM to 46 µM) and the NPC collection at 8-point dilutions (final concentrations range from 0.59 nM to 46 µM). Compounds tested in follow-up screens were assayed at 11-point dilutions. Cells were incubated for 48 hours, followed by addition of 3 µL of CellTiter-Glo (Promega). After a 15 min incubation at room temperature, samples were analyzed for luminescence intensity using a ViewLux High-throughput CCD imager equipped with clear filters.
On the technique in general: qHTS replaces the single test concentration by a dilution series.
Take `Cc1c(C)c2c(c(C)c1O)CCC(C)(COc1ccc(CC3SC(=O)NC3=O)cc1)O2` (stereo not given): the Potency entry is “inactive”.
With `CNC[C@H](O)c1cccc(O)c1` the entry was “inactive”; with `NCCc1ccc(O)c(O)c1`, “inactive”.
With `CCOC(=O)N[C@@H]1CC[C@@H]2[C@@H](C1)C[C@H]1C(=O)O[C@H](C)[C@H]1[C@@H]2C=Cc1ccc(-c2cccc(F)c2)cn1` the figure was 5.9 µM (active); with `COc1ccc(-c2ccc3c(N4CCOC[C@H]4C)nc(N4CCOC[C@H]4C)nc3n2)cc1CO`, 0.469 µM (active); with `COCC(=O)NCC=Cc1ccc2ncnc(Nc3ccc(Oc4ccc(C)nc4)c(C)c3)c2c1`, 16.6 µM (active).
With `CC(C)(Sc1ccc(CCN(CCCCC2CCCCC2)C(=O)NC2CCCCC2)cc1)C(=O)O` the figure was 23.5 µM (active); with `CC(C)(N)C(=O)N[C@H](COCc1ccccc1)C(=O)N1CCC2(CC1)CN(S(C)(=O)=O)c1ccccc12`, “inactive”.
Turning to `CC(=O)NC(C)c1ccc(Oc2ccc(OC(C)C)cc2)cc1` (stereo not given), the Potency is 18.7 µM (active).
With `O=C(O)COCCN1CCN(C(c2ccccc2)c2ccc(Cl)cc2)CC1` (stereo not given) the entry was “inactive”; with `CCCC(CCC)C(=O)O`, “inactive”; with `CC(C)(C)NCC(O)c1ccc(O)c(CO)c1` (stereo not given), “inactive”.
For the molecule `COc1ccc2nc(S(=O)Cc3ncc(C)c(OC)c3C)[nH]c2c1` (stereo not given), the Potency entry is “inactive”.
With `CC(c1cc2ccccc2s1)N(O)C(N)=O` (stereo not given) the entry was “inactive”.
The result for `O=NN(CCCl)C(=O)NCCCl` reads “inactive”.
Regarding `CC(C[N+](C)(C)C)OC(N)=O` (stereo not given), the Potency entry is “inactive”.
With `O=C(C=Cc1ccc(/C=C/C(=O)Nc2ccc(C3=NCCN3)cc2)cc1)Nc1ccc(C2=NCCN2)cc1` the entry was “inactive”; with `COc1ccc(C2=N[C@H](c3ccc(Cl)cc3)[C@H](c3ccc(Cl)cc3)N2C(=O)N2CCNC(=O)C2)c(OC(C)C)c1`, 23.5 µM (active).
With `CCCCNc1cc(C(=O)O)cc(S(N)(=O)=O)c1Oc1ccccc1` the entry was “inactive”.
The result for `Cc1cc(Nc2nc(N[C@@H](C)c3ncc(F)cn3)ncc2Cl)n[nH]1` reads 26.4 µM (active).
For the molecule `Nc1ccc(S(=O)(=O)Nc2ccnn2-c2ccccc2)cc1`, the Potency entry is “inactive”.
With `NC(=O)c1cnccn1`, the Potency entry is “inactive”.
With `N#CC[C@H](C1CCCC1)n1cc(-c2ncnc3[nH]ccc23)cn1` the entry was “inactive”; with `CCC(=O)N[C@H]1CC[C@H](C(=O)N(C)c2ccc(-c3nc4ccccc4o3)cc2)C1`, “inactive”.
The result for `CCOc1cc(N2CCC(O)CC2)ccc1Nc1ncc2c(n1)N(C)c1ccccc1C(=O)N2C` reads 0.118 µM (active).
Regarding `Clc1cccc(Cl)c1NC1=NCCN1`, the Potency result was “inactive”.
The result for `C#Cc1cccc(Nc2ncnc3cc(OCCOC)c(OCCOC)cc23)c1` reads 16.6 µM (active); that for `Cc1cnc(Nc2ccc(OCCN3CCCC3)cc2)nc1Nc1cccc(S(=O)(=O)NC(C)(C)C)c1`, “inactive”.
`OCCn1cc(-c2cnc3nnn(Cc4ccc5ncccc5c4)c3n2)cn1`: the Potency result was “inactive”.
For `C1COC(NC(C2CC2)C2CC2)=N1`, the Potency result was “inactive”.
With `CCn1c(-c2nonc2N)nc2cnc(Oc3cccc(NC(=O)c4ccc(OCCN5CCOCC5)cc4)c3)cc21` the figure was 0.662 µM (active).
With `Nc1ncnc2nc(-c3ccc(N4CCOCC4)nc3)cc(-c3cccc(Br)c3)c12` the entry was “inactive”; with `COc1ccc(CC2=NN3C([C@@H](CCc4ccccc4)[C@@H](C)O)=NC(C)C3C(=O)N2)cc1OC` (stereo not given in full), “inactive”.
With `NC(=O)c1ccc(I)c([N+](=O)[O-])c1`, the Potency entry is “inactive”.
With `CC1(C)SCCN(S(=O)(=O)c2ccc(OCC#CCO)cc2)[C@@H]1C(=O)NO` the entry was “inactive”.
`Clc1ccc(Nc2nnc(Cc3ccncc3)c3ccccc23)cc1`: the Potency result is “inactive”.
The result for `Cc1c(CCOc2ccc(C(=O)O)cc2)c2cc(Cl)ccc2n1C(c1ccccc1)c1ccccc1` reads “inactive”; that for `CCN(c1ccccc1)c1cc(NC)[n+](C)c(C)n1`, “inactive”.
Turning to `NS(=O)(=O)c1cc2c(cc1Cl)NC=NS2(=O)=O`, the Potency result is “inactive”.
The result for `C[C@]12CCC(=O)C=C1CC[C@@H]1[C@@H]2[C@@H](O)C[C@@]2(C)[C@H]1CC[C@]2(O)C(=O)CO` reads “inactive”.
